Test results reported in the supplement of paper PMC12494721.
Structures can show the parent of a compound that is named as a salt.

Assays:
Settings in all cases: incubation time: 27 h, anaerobic, 37 °C;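 for the amine columns active = adjusted P below 0.05 in both replicates with a change the same way and a mean fold change under 0.8 or over 1.25; inactive = the rest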
[1] = tested on: Clostridium sporogenes DSM 1664; assay: growth (OD595) fold change vs plate DMSO controls (fold change (ratio)); higher = more growth
How it was run: (§1)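 To obtain OD, 595 nm absorbance readings were blank-subtracted, corrected for compound background using 20 µM compound solutions in water, and multiplied by a calibration factor of 5. They came from 96-well mGAM cultures grown anaerobically for 27 h at 37 °C and shaken before reading. Growth is the fold change relative to the median of plate DMSO controls. Two biological replicates were averaged, and fold changes above 1.5 were set to NA.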

[2] = tested on: Escherichia coli IAI1; assay: as above
How it was run: as §1

[3] = tested on: Klebsiella aerogenes DSM 30053; assay: as above
How it was run: as §1

[4] = tested on: Ruminococcus gnavus DSM 108212; assay: as above
How it was run: as §1

[5] = tested on: Klebsiella aerogenes DSM 30053; assay: fold change of Histamine concentration vs plate DMSO controls (fold change (ratio)); higher = more amine produced, active = hit call of the paper (significant change in both replicates, either direction)
How it was run: (§2)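 Amines were quantified by LC–triple-quadrupole MS in dynamic MRM mode against external calibration curves, with drift correction within each batch. The samples were whole anaerobic mGAM cultures of four gut bacterial strains, grown for 27 h at 37 °C in 80 µL wells and extracted with cold acetonitrile/methanol with 0.1% formic acid, then centrifuged. Values are reported as fold change over DMSO controls on the same plate. The mean of 2 biological replicates is given.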

[6] = tested on: Clostridium sporogenes DSM 1664; assay: fold change of Tryptamine concentration vs plate DMSO controls (fold change (ratio)); higher = more amine produced, active = hit call of the paper (significant change in both replicates, either direction)
How it was run: as §2

[7] = tested on: Ruminococcus gnavus DSM 108212; assay: as above
How it was run: as §2

[8] = tested on: Escherichia coli IAI1; assay: fold change of Putrescine concentration vs plate DMSO controls (fold change (ratio)); higher = more amine produced, active = hit call of the paper (significant change in both replicates, either direction)
How it was run: as §2

[9] = tested on: Klebsiella aerogenes DSM 30053; assay: as above
How it was run: as §2

[10] = tested on: Escherichia coli IAI1; assay: fold change of Cadaverine concentration vs plate DMSO controls (fold change (ratio)); higher = more amine produced, active = hit call of the paper (significant change in both replicates, either direction)
How it was run: as §2

[11] = tested on: Klebsiella aerogenes DSM 30053; assay: as above
How it was run: as §2

[12] = tested on: Ruminococcus gnavus DSM 108212; assay: fold change of 2-Phenylethylamine concentration vs plate DMSO controls (fold change (ratio)); higher = more amine produced, active = hit call of the paper (significant change in both replicates, either direction)
How it was run: as §2

SMILES	growth [1]	growth [2]	growth [3]	growth [4]	fold change of Histamine concentration [5]	fold change of Tryptamine concentration [6]	fold change of Tryptamine concentration [7]	fold change of Putrescine concentration [8]	fold change of Putrescine concentration [9]	fold change of Cadaverine concentration [10]	fold change of Cadaverine concentration [11]	fold change of 2-Phenylethylamine concentration [12]
CC[N+](CC)(CC)CCC(O)(c1ccccc1)C1CCCCC1 (stereo unspecified) [Tridihexethyl chloride] (20 µM)	0.911	1	1.01	1.16	0.955 (inactive)	1.17 (inactive)	1.06 (inactive)	0.812 (inactive)	0.975 (inactive)	0.857 (inactive)	1.02 (inactive)	1.03 (inactive)
CCCN(CCC)C(=O)C(CCC(=O)O)NC(=O)c1ccccc1 (stereo unspecified) [Proglumide] (20 µM)	0.898	1.36	1.01	0.78	0.906 (inactive)	1.44 (active)	1.06 (inactive)	1.31 (active)	0.919 (inactive)	0.929 (inactive)	1.01 (inactive)	1.11 (inactive)
CCN(CC)CCNC(=O)COc1ccc(OC)cc1 [Mefexamide hydrochloride] (20 µM)	0.963	1.01	1.08	1.05	0.874 (inactive)	1.07 (inactive)	1.01 (inactive)	1.02 (inactive)	0.961 (inactive)	1.05 (inactive)	1.02 (inactive)	0.977 (inactive)
